Source: PMC7819943, “Rice protein-binding microarrays: a tool to detect cis-acting elements near promoter regions in rice”
In all, about 39,000 sequences were measured (“fluorescence intensity (a.u.)”: median about 4,300, highest 2% from about 39,000 on). This excerpt belongs to a sample that is enriched for the highest values.

The sequences below were run against T1, OsSMF1 (Oryza sativa, UniProt Q6ZLB0 1-436) (assay: protein-binding microarray (RPBM); PBS, 2% BSA, 51.3 ng/ul salmon testes DNA, 50 uM zinc acetate, 200 nM TF, 25 C, 1 h; high values mean tight binding). Conditions: protein: recombinant; tags: N-terminal polyhistidine and DsRed monomer fusion (pET32a); chain copies: 2; label: CyDye5-dUTP incorporated in the synthesized complementary strand; 3' TTTTT single-stranded linker to array surface; dsDNA, one strand shown.
T1 sequence: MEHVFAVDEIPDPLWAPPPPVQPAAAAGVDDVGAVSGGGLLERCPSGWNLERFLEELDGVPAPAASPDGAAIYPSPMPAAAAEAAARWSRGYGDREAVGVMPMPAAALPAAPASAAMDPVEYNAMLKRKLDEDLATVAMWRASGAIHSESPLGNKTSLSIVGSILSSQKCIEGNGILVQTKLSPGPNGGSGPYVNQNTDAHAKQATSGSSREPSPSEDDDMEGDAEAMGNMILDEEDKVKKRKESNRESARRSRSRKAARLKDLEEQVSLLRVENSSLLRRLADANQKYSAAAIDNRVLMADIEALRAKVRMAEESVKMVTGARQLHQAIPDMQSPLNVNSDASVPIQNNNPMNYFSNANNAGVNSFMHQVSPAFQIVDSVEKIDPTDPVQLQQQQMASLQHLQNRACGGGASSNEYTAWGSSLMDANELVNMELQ
Summary of the method: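 An Axon 4000B scanner gave the binding signal as per-feature fluorescence intensity in arbitrary units. This followed washing of a custom Agilent array that had been incubated for 1 h at 25 °C with 200 nM protein in PBS, 2% BSA, salmon testes DNA and 50 µM zinc acetate. The proteins were transcription factors fused at the N-terminus to polyhistidine and DsRed, expressed in E. coli BL21-CodonPlus and purified on Ni–NTA.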

| Sequence | binding signal |
| --- | --- |
| GCACCTCGCAATATCCATGGTCCCCGCTGCCCGTGGACTCCGGAGTCACCTAGTGCAG | 41200 fluorescence intensity (a.u.) |
| ACCTTGTACTTTTGTCTACATATGTGTCATTCTATCTTGGCGGAGTCACCTAGTGCAG | 5120 fluorescence intensity (a.u.) |
| GCGTGGTGCGTATCGTGCTCATCGCATCGGCCTCCGTATACGGAGTCACCTAGTGCAG | 40000 fluorescence intensity (a.u.) |
| CTATTTGTGTCTTGTGTACTTCAACGTCTTCCTCTTATGACGGAGTCACCTAGTGCAG | 3680 fluorescence intensity (a.u.) |
| AACATGATTTAACAGGTAACAGTCGCCCATGCCATTCTTGCGGAGTCACCTAGTGCAG | 3350 fluorescence intensity (a.u.) |
| TTGGCTGGAGCATCGTCACTACTATTCGACACTAAGGTGTCGGAGTCACCTAGTGCAG | 3240 fluorescence intensity (a.u.) |
| GCCGGTCGAACCGCCCGAACACCTACGGTCAGACCGCTGCCGGAGTCACCTAGTGCAG | 3360 fluorescence intensity (a.u.) |
| TTGGGCGAGGTAGAGGCGGCGCCGGTGTCATCACCGTCGTCGGAGTCACCTAGTGCAG | 5140 fluorescence intensity (a.u.) |
| CTGGCACGTAAGCGTTACCGTGGCATGCCACGTCATCTCACGGAGTCACCTAGTGCAG | 39600 fluorescence intensity (a.u.) |
| GTCAGTGGCTCAGTGCCACCCGTAGTGTACTGCCACTCCGCGGAGTCACCTAGTGCAG | 3370 fluorescence intensity (a.u.) |
| CTTGCGATGCGTGGTGAGTGGTGACTGTAATGTAATGGAACGGAGTCACCTAGTGCAG | 3450 fluorescence intensity (a.u.) |
| AAAAGTAATTTATAAATAAAATTTCTATATACGTGTTCTTCGGAGTCACCTAGTGCAG | 3220 fluorescence intensity (a.u.) |
| AGAGAGAGAGAGAGAGAGAGAGAGCTCAGGATCGACGAGACGGAGTCACCTAGTGCAG | 16900 fluorescence intensity (a.u.) |
| AAGAGGGAGGGGAGGGTTCGCGAACCAGTAGAAAACGGCTCGGAGTCACCTAGTGCAG | 3390 fluorescence intensity (a.u.) |
| AACCGAATCCAATCGAGCTCAGGACGAGGCGGAGGAGGAGCGGAGTCACCTAGTGCAG | 42900 fluorescence intensity (a.u.) |
| TCTTTTCTAAGTCATGTTAGACCAATAGAGATTTCTCAAACGGAGTCACCTAGTGCAG | 27600 fluorescence intensity (a.u.) |
| CTCGTGGGGACGACGCTGGTGTCCGTGTACTGCAAGTGCGCGGAGTCACCTAGTGCAG | 4060 fluorescence intensity (a.u.) |
| CTGGACAGGAAGCAAAGCTCCTGACACGCCCAGCCGTCCCCGGAGTCACCTAGTGCAG | 3220 fluorescence intensity (a.u.) |
| AATATACAACACTATATTATTAATGCAGTCCAATCGATATCGGAGTCACCTAGTGCAG | 37000 fluorescence intensity (a.u.) |
| CAACGGCTATGAGCTGTCACACACTCACAGTAGTACTCCGCGGAGTCACCTAGTGCAG | 3850 fluorescence intensity (a.u.) |
| CACCGCTACCTACGTTGTCGCCACCCACGTCAATAATCCTCGGAGTCACCTAGTGCAG | 6310 fluorescence intensity (a.u.) |
| CTCTCAAAATATTCGGATGTAATTTTAGTCGCACAAACATCGGAGTCACCTAGTGCAG | 39200 fluorescence intensity (a.u.) |
| CAGAGGCAAACGTACGTGGAGGCAGGAGGAGTGGTCACCGCGGAGTCACCTAGTGCAG | 4440 fluorescence intensity (a.u.) |
| TGAAAATATATTCAATTATTGATTCGATAAAACTAATTTACGGAGTCACCTAGTGCAG | 3460 fluorescence intensity (a.u.) |
| GGGCCAAAACAAAGCCAGCGTGCAACCCTCGACAAAGCACCGGAGTCACCTAGTGCAG | 4110 fluorescence intensity (a.u.) |
| TCATCTGGTACAAAATATATAGGACATCAATCATGGGGAACGGAGTCACCTAGTGCAG | 26200 fluorescence intensity (a.u.) |
| TCGCCACCGCCACGTCATCTCCCCACCCTCCTCCTCTTCCCGGAGTCACCTAGTGCAG | 44700 fluorescence intensity (a.u.) |

| Sequence | binding signal |
| --- | --- |
| TCCAAAATATTAGCATGGCACAGATTGGCACTACCCTTGTCGGAGTCACCTAGTGCAG | 3280 fluorescence intensity (a.u.) |
| GCGTGGTGCTGGTCTCCAAGGATCCCGACAACATCCGCGACGGAGTCACCTAGTGCAG | 5380 fluorescence intensity (a.u.) |
| TGGAGTAAACGATGAATACATGTTATAATAGTGTAGATTGCGGAGTCACCTAGTGCAG | 65100 fluorescence intensity (a.u.) |
| TACAGATCGATGCGACACTCTGACACGTTACGCTCTCTCTCGGAGTCACCTAGTGCAG | 6440 fluorescence intensity (a.u.) |
| GGTTGATTATTCCGTCGGCGTCAGCCATCAGGTGCATCACCGGAGTCACCTAGTGCAG | 3270 fluorescence intensity (a.u.) |
| GATAGGAGGGGATAACTTGTTTCATATTTTGTGCCGGGTTCGGAGTCACCTAGTGCAG | 3710 fluorescence intensity (a.u.) |
| CGCGCGTCTCGACTCCGTCCCAATCGATCGATCGATCGCGCGGAGTCACCTAGTGCAG | 12800 fluorescence intensity (a.u.) |
| CCACCTAACACTAATCAACCAGTCAACCACCACATCTTCCCGGAGTCACCTAGTGCAG | 3820 fluorescence intensity (a.u.) |
| CGCATACCGGCCAGAAACACGACGGCGACGAGGTGCACTACGGAGTCACCTAGTGCAG | 41500 fluorescence intensity (a.u.) |
| CACGAGTGCCTCTCCGTCATGCTCCACGACAGCTGCAGCCCGGAGTCACCTAGTGCAG | 4760 fluorescence intensity (a.u.) |
| TTGTTCCTTGCTAATATATTGACGTGTAATTCTTTTATGCCGGAGTCACCTAGTGCAG | 9690 fluorescence intensity (a.u.) |
| AATATGAACTGATAGGATTTGTTTTCACACCATACCAAACCGGAGTCACCTAGTGCAG | 59700 fluorescence intensity (a.u.) |
| CTAGAAGTTACCAAGGTACCAGAGCAGACACCTAAGCAGCCGGAGTCACCTAGTGCAG | 3370 fluorescence intensity (a.u.) |
| CCTTCTTAACAGTCTGTGAAGCTCTGCCATCTCACCGTCTCGGAGTCACCTAGTGCAG | 3820 fluorescence intensity (a.u.) |
| GTCTCCGATGCCCCGATGCCGCCGCGTCGCTGGCCTGATTCGGAGTCACCTAGTGCAG | 3390 fluorescence intensity (a.u.) |
| GCGCAGGCAACCACCCCACCCTTCTTCTCGAAACCTCTTCCGGAGTCACCTAGTGCAG | 3290 fluorescence intensity (a.u.) |
| ACTCCTCGGATAGGCGATGGCGGCCGCGGTCACCGCGCCACGGAGTCACCTAGTGCAG | 3370 fluorescence intensity (a.u.) |
| TTGTCAAATCATGGCGTCATTAGGCTTAAAAGATTCGTCTCGGAGTCACCTAGTGCAG | 4280 fluorescence intensity (a.u.) |
| AGTGAAGTCACAAGGAAGTGACGAGGATGAGGACGAGGAGCGGAGTCACCTAGTGCAG | 28700 fluorescence intensity (a.u.) |
| AACTTCAATTTCAAATAACAGGGTCAAATAAACAAACCTACGGAGTCACCTAGTGCAG | 4590 fluorescence intensity (a.u.) |
| GCAACCGCGACGACCGATCCACGTGGCACCACCTCATTGGCGGAGTCACCTAGTGCAG | 29400 fluorescence intensity (a.u.) |
| CTCTGGCGATGTGGCGTCTGGTCAAATTCATTGTCTCTACCGGAGTCACCTAGTGCAG | 47900 fluorescence intensity (a.u.) |
| GGGGCCACATCGTCAGTGAAACGGACGGGTATAGGGTTAGCGGAGTCACCTAGTGCAG | 3270 fluorescence intensity (a.u.) |
| GGGCCCAGCAGGTTCCTAGTAGACTTCGTCGTAGTGGGACCGGAGTCACCTAGTGCAG | 8310 fluorescence intensity (a.u.) |
| GGTTTAGACGTGGCGGTGGTGGGTGGCGTACGTTTGGGTTCGGAGTCACCTAGTGCAG | 5180 fluorescence intensity (a.u.) |
| CTCCGTGATCGTCATGTCAAGACGCAAAATAAAGAGCAATCGGAGTCACCTAGTGCAG | 33400 fluorescence intensity (a.u.) |
| CACGATCCATCATATCGCTTGAGCTAGCCACAACACACAACGGAGTCACCTAGTGCAG | 22100 fluorescence intensity (a.u.) |
